# Measured values from the supplement of paper PMC9254222.
# The full ranking holds about 1,100 compounds; the median of “Wnt reporter firefly/Renilla luciferase ratio relative to plate median” is about 1.1, and the highest 2% start at about 1.6. What follows is part of a selection rich in the highest values, with near analogues and random picks from the rest.
# System: HEK293T (UBE3A T485A transfected, BAR Wnt reporter)
# Assay: Wnt reporter firefly/Renilla luciferase ratio relative to plate median (fold (linear ratio)); higher = more Wnt/beta-catenin reporter activation
# Conditions: 24 h
# Outline: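 Chemicals were robotically dosed at 0.01–100 uM for 24 h onto HEK293T cells, starting four hours after transfection with a BAR firefly luciferase Wnt reporter, TK-Renilla and an expression plasmid. The cells had been plated at 4500 cells/well in DMEM with 10% FBS at 37°C and 5% CO2. Following a Dual-Glo luciferase readout, the firefly/Renilla ratio served as the Wnt activity measure and raw Renilla as the cell health measure, both median-centred on each plate. Each value is the mean of four biological replicates.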
smiles,measurement,setting,value
O=C(Nc1ccccc1)Nc1ccnc(Cl)c1 [Forchlorfenuron],Wnt reporter firefly/Renilla luciferase ratio,concentration: 0.01 uM,1.1
same,Wnt reporter firefly/Renilla luciferase ratio,concentration: 0.1 uM,1.16
same,Wnt reporter firefly/Renilla luciferase ratio,concentration: 1 uM,0.957
same,Wnt reporter firefly/Renilla luciferase ratio,concentration: 10 uM,0.694
Clc1ccc(C(Cl)(Cl)Cl)cc1 [4-Chlorobenzotrichloride],Wnt reporter firefly/Renilla luciferase ratio,concentration: 0.1 uM,1.23
same,Wnt reporter firefly/Renilla luciferase ratio,concentration: 1 uM,0.884
same,Wnt reporter firefly/Renilla luciferase ratio,concentration: 10 uM,1.42
same,Wnt reporter firefly/Renilla luciferase ratio,concentration: 100 uM,2.38
CCCN(CCC)N=O [N-Nitrosodipropylamine],Wnt reporter firefly/Renilla luciferase ratio,concentration: 0.1 uM,1.18
same,Wnt reporter firefly/Renilla luciferase ratio,concentration: 1 uM,0.939
same,Wnt reporter firefly/Renilla luciferase ratio,concentration: 10 uM,1.15
same,Wnt reporter firefly/Renilla luciferase ratio,concentration: 100 uM,1.06
O=[N+]([O-])c1c(Cl)c(Cl)c(Cl)c(Cl)c1Cl [Pentachloronitrobenzene],Wnt reporter firefly/Renilla luciferase ratio,concentration: 0.01 uM,0.743
same,Wnt reporter firefly/Renilla luciferase ratio,concentration: 0.1 uM,0.765
same,Wnt reporter firefly/Renilla luciferase ratio,concentration: 1 uM,1
same,Wnt reporter firefly/Renilla luciferase ratio,concentration: 10 uM,0.856
same,Wnt reporter firefly/Renilla luciferase ratio,concentration: 100 uM,1.26
"Clc1cccc(Cl)c1 [1,3-Dichlorobenzene]",Wnt reporter firefly/Renilla luciferase ratio,concentration: 0.1 uM,1.15
same,Wnt reporter firefly/Renilla luciferase ratio,concentration: 1 uM,1.18
same,Wnt reporter firefly/Renilla luciferase ratio,concentration: 10 uM,1.45
same,Wnt reporter firefly/Renilla luciferase ratio,concentration: 100 uM,1.77
CCC(CC)Nc1c([N+](=O)[O-])cc(C)c(C)c1[N+](=O)[O-] [Pendimethalin],Wnt reporter firefly/Renilla luciferase ratio,concentration: 0.01 uM,0.882
same,Wnt reporter firefly/Renilla luciferase ratio,concentration: 0.1 uM,0.866
same,Wnt reporter firefly/Renilla luciferase ratio,concentration: 1 uM,0.946
same,Wnt reporter firefly/Renilla luciferase ratio,concentration: 10 uM,0.92
same,Wnt reporter firefly/Renilla luciferase ratio,concentration: 100 uM,1.08
COC(=O)c1ccccc1C(=O)OC [Dimethyl phthalate],Wnt reporter firefly/Renilla luciferase ratio,concentration: 0.01 uM,1.03
same,Wnt reporter firefly/Renilla luciferase ratio,concentration: 0.1 uM,1.21
same,Wnt reporter firefly/Renilla luciferase ratio,concentration: 1 uM,1.21
same,Wnt reporter firefly/Renilla luciferase ratio,concentration: 10 uM,1.2
same,Wnt reporter firefly/Renilla luciferase ratio,concentration: 100 uM,1.42
COC(=O)Nc1nc2ccccc2[nH]1 [Carbendazim],Wnt reporter firefly/Renilla luciferase ratio,concentration: 0.1 uM,1.09
same,Wnt reporter firefly/Renilla luciferase ratio,concentration: 1 uM,1.16
same,Wnt reporter firefly/Renilla luciferase ratio,concentration: 10 uM,0.661
same,Wnt reporter firefly/Renilla luciferase ratio,concentration: 100 uM,0.13
CCC(=O)Nc1ccc(Cl)c(Cl)c1 [Propanil],Wnt reporter firefly/Renilla luciferase ratio,concentration: 0.01 uM,1.31
same,Wnt reporter firefly/Renilla luciferase ratio,concentration: 0.1 uM,1.71
same,Wnt reporter firefly/Renilla luciferase ratio,concentration: 1 uM,0.955
same,Wnt reporter firefly/Renilla luciferase ratio,concentration: 10 uM,1.25
same,Wnt reporter firefly/Renilla luciferase ratio,concentration: 100 uM,0.294
CCNc1nc(Cl)nc(NCC)n1 [Simazine],Wnt reporter firefly/Renilla luciferase ratio,concentration: 0.01 uM,1
same,Wnt reporter firefly/Renilla luciferase ratio,concentration: 0.1 uM,1.19
same,Wnt reporter firefly/Renilla luciferase ratio,concentration: 1 uM,1.01
same,Wnt reporter firefly/Renilla luciferase ratio,concentration: 10 uM,1.06
same,Wnt reporter firefly/Renilla luciferase ratio,concentration: 100 uM,1.52
O=[N+]([O-])c1ccc(Oc2ccc(Cl)cc2Cl)cc1 [Nitrofen],Wnt reporter firefly/Renilla luciferase ratio,concentration: 0.1 uM,1.04
same,Wnt reporter firefly/Renilla luciferase ratio,concentration: 1 uM,0.882
same,Wnt reporter firefly/Renilla luciferase ratio,concentration: 10 uM,1.01
same,Wnt reporter firefly/Renilla luciferase ratio,concentration: 100 uM,1.28
"Oc1ccc(Cl)cc1Cl [2,4-Dichlorophenol]",Wnt reporter firefly/Renilla luciferase ratio,concentration: 0.1 uM,1.06
same,Wnt reporter firefly/Renilla luciferase ratio,concentration: 1 uM,1.15
same,Wnt reporter firefly/Renilla luciferase ratio,concentration: 10 uM,1.36
same,Wnt reporter firefly/Renilla luciferase ratio,concentration: 100 uM,1.47
CCOc1nc(F)cc2nc(S(=O)(=O)Nc3c(Cl)cccc3Cl)nn12 [Diclosulam],Wnt reporter firefly/Renilla luciferase ratio,concentration: 0.01 uM,1.4
same,Wnt reporter firefly/Renilla luciferase ratio,concentration: 0.1 uM,1.38
same,Wnt reporter firefly/Renilla luciferase ratio,concentration: 1 uM,0.954
same,Wnt reporter firefly/Renilla luciferase ratio,concentration: 10 uM,1.05
same,Wnt reporter firefly/Renilla luciferase ratio,concentration: 100 uM,0.892
COc1nn(CSP(=S)(OC)OC)c(=O)s1 [Methidathion],Wnt reporter firefly/Renilla luciferase ratio,concentration: 0.01 uM,1.41
same,Wnt reporter firefly/Renilla luciferase ratio,concentration: 0.1 uM,1.74
same,Wnt reporter firefly/Renilla luciferase ratio,concentration: 1 uM,1.33
same,Wnt reporter firefly/Renilla luciferase ratio,concentration: 10 uM,1.56
same,Wnt reporter firefly/Renilla luciferase ratio,concentration: 100 uM,0.818
CC(=O)N=C1C=CC(=O)C=C1,Wnt reporter firefly/Renilla luciferase ratio,concentration: 0.01 uM,0.925
same,Wnt reporter firefly/Renilla luciferase ratio,concentration: 0.1 uM,1.17
same,Wnt reporter firefly/Renilla luciferase ratio,concentration: 1 uM,1
same,Wnt reporter firefly/Renilla luciferase ratio,concentration: 10 uM,0.923
same,Wnt reporter firefly/Renilla luciferase ratio,concentration: 100 uM,1.08
O=C(Oc1ccc(Br)cc1)N1CCN2CCC1CC2,Wnt reporter firefly/Renilla luciferase ratio,concentration: 0.1 uM,1.11
same,Wnt reporter firefly/Renilla luciferase ratio,concentration: 1 uM,0.988
same,Wnt reporter firefly/Renilla luciferase ratio,concentration: 10 uM,1.09
same,Wnt reporter firefly/Renilla luciferase ratio,concentration: 100 uM,0.334
COP(=O)(OC)SCn1c(=O)oc2cc(Cl)cnc21 [Azamethiphos],Wnt reporter firefly/Renilla luciferase ratio,concentration: 0.01 uM,0.825
same,Wnt reporter firefly/Renilla luciferase ratio,concentration: 0.1 uM,1.28
same,Wnt reporter firefly/Renilla luciferase ratio,concentration: 1 uM,0.979
same,Wnt reporter firefly/Renilla luciferase ratio,concentration: 10 uM,0.625
same,Wnt reporter firefly/Renilla luciferase ratio,concentration: 100 uM,0.373
Oc1ccccc1Cl [2-Chlorophenol],Wnt reporter firefly/Renilla luciferase ratio,concentration: 0.1 uM,0.951
same,Wnt reporter firefly/Renilla luciferase ratio,concentration: 1 uM,0.944
same,Wnt reporter firefly/Renilla luciferase ratio,concentration: 10 uM,1.24
same,Wnt reporter firefly/Renilla luciferase ratio,concentration: 100 uM,1.52
CCON=C(CC)C1=C(O)CC(c2c(C)cc(C)cc2C)CC1=O (centres undefined) [Tralkoxydim],Wnt reporter firefly/Renilla luciferase ratio,concentration: 0.01 uM,1.14
same,Wnt reporter firefly/Renilla luciferase ratio,concentration: 0.1 uM,1.54
same,Wnt reporter firefly/Renilla luciferase ratio,concentration: 1 uM,1.03
same,Wnt reporter firefly/Renilla luciferase ratio,concentration: 10 uM,1.05
same,Wnt reporter firefly/Renilla luciferase ratio,concentration: 100 uM,0.67
NC1=NC(O)C2C3OC4(O)OC(C(O)C2(N1)C4O)C3(O)CO (centres undefined) [Tetrodotoxin (TTX)],Wnt reporter firefly/Renilla luciferase ratio,concentration: 0.01 uM,1.05
same,Wnt reporter firefly/Renilla luciferase ratio,concentration: 0.1 uM,1.12
same,Wnt reporter firefly/Renilla luciferase ratio,concentration: 1 uM,1.09
same,Wnt reporter firefly/Renilla luciferase ratio,concentration: 10 uM,1.06
same,Wnt reporter firefly/Renilla luciferase ratio,concentration: 100 uM,1.8
Cc1ccccc1O [o-Cresol],Wnt reporter firefly/Renilla luciferase ratio,concentration: 0.1 uM,1.01
same,Wnt reporter firefly/Renilla luciferase ratio,concentration: 1 uM,0.966
same,Wnt reporter firefly/Renilla luciferase ratio,concentration: 10 uM,1.1
same,Wnt reporter firefly/Renilla luciferase ratio,concentration: 100 uM,1.15
NC(=O)[O-].[NH4+] [Ammonium carbamate],Wnt reporter firefly/Renilla luciferase ratio,concentration: 0.1 uM,0.817
same,Wnt reporter firefly/Renilla luciferase ratio,concentration: 1 uM,0.94
same,Wnt reporter firefly/Renilla luciferase ratio,concentration: 10 uM,0.934
same,Wnt reporter firefly/Renilla luciferase ratio,concentration: 100 uM,1.31
CC(C)OC(=O)Nc1cccc(Cl)c1 [Chlorpropham],Wnt reporter firefly/Renilla luciferase ratio,concentration: 0.01 uM,1.45
same,Wnt reporter firefly/Renilla luciferase ratio,concentration: 0.1 uM,1.78
same,Wnt reporter firefly/Renilla luciferase ratio,concentration: 1 uM,1.23
same,Wnt reporter firefly/Renilla luciferase ratio,concentration: 10 uM,1.47
same,Wnt reporter firefly/Renilla luciferase ratio,concentration: 100 uM,0.823
"Clc1ccc(Cl)cc1 [1,4-Dichlorobenzene]",Wnt reporter firefly/Renilla luciferase ratio,concentration: 0.1 uM,1.45
same,Wnt reporter firefly/Renilla luciferase ratio,concentration: 1 uM,0.934
same,Wnt reporter firefly/Renilla luciferase ratio,concentration: 10 uM,1.1
same,Wnt reporter firefly/Renilla luciferase ratio,concentration: 100 uM,1.39
CCOP(=O)(SC(C)CC)N1CCSC1=O (centres undefined) [Fosthiazate],Wnt reporter firefly/Renilla luciferase ratio,concentration: 0.01 uM,0.839
same,Wnt reporter firefly/Renilla luciferase ratio,concentration: 0.1 uM,0.761
same,Wnt reporter firefly/Renilla luciferase ratio,concentration: 1 uM,0.922
same,Wnt reporter firefly/Renilla luciferase ratio,concentration: 10 uM,1.5
same,Wnt reporter firefly/Renilla luciferase ratio,concentration: 100 uM,0.772
CCOc1cc(Oc2ccc(C(F)(F)F)cc2Cl)ccc1[N+](=O)[O-] [Oxyfluorfen],Wnt reporter firefly/Renilla luciferase ratio,concentration: 0.01 uM,1.01
same,Wnt reporter firefly/Renilla luciferase ratio,concentration: 0.1 uM,1.05
same,Wnt reporter firefly/Renilla luciferase ratio,concentration: 1 uM,0.917
same,Wnt reporter firefly/Renilla luciferase ratio,concentration: 10 uM,1.07
same,Wnt reporter firefly/Renilla luciferase ratio,concentration: 100 uM,0.292
COP(=S)(OC)SCn1nnc2ccccc2c1=O [Azinphos-methyl],Wnt reporter firefly/Renilla luciferase ratio,concentration: 0.01 uM,1.01
same,Wnt reporter firefly/Renilla luciferase ratio,concentration: 0.1 uM,0.911
same,Wnt reporter firefly/Renilla luciferase ratio,concentration: 1 uM,0.978
same,Wnt reporter firefly/Renilla luciferase ratio,concentration: 10 uM,0.89
same,Wnt reporter firefly/Renilla luciferase ratio,concentration: 100 uM,0.837
COc1cc(OC)nc(NC(=O)[N-]S(=O)(=O)c2ncccc2OCC(F)(F)F)n1.[Na+] [Trifloxysulfuron-sodium],Wnt reporter firefly/Renilla luciferase ratio,concentration: 0.01 uM,1.06
same,Wnt reporter firefly/Renilla luciferase ratio,concentration: 0.1 uM,1.02
same,Wnt reporter firefly/Renilla luciferase ratio,concentration: 1 uM,1.23
same,Wnt reporter firefly/Renilla luciferase ratio,concentration: 10 uM,1.22
same,Wnt reporter firefly/Renilla luciferase ratio,concentration: 100 uM,1.52
CCOP(=S)(Oc1ccc([N+](=O)[O-])cc1)c1ccccc1 (centres undefined),Wnt reporter firefly/Renilla luciferase ratio,concentration: 0.1 uM,1.05
same,Wnt reporter firefly/Renilla luciferase ratio,concentration: 1 uM,1.07
same,Wnt reporter firefly/Renilla luciferase ratio,concentration: 10 uM,0.965
same,Wnt reporter firefly/Renilla luciferase ratio,concentration: 100 uM,0.846
CS/C(C)=N/OC(=O)N(C)SN(C)C(=O)O/N=C(\C)SC [Thiodicarb],Wnt reporter firefly/Renilla luciferase ratio,concentration: 0.01 uM,1.53
same,Wnt reporter firefly/Renilla luciferase ratio,concentration: 0.1 uM,1.86
same,Wnt reporter firefly/Renilla luciferase ratio,concentration: 1 uM,1.6
same,Wnt reporter firefly/Renilla luciferase ratio,concentration: 10 uM,1.15
"N=C(Nc1ccccc1)Nc1ccccc1 [1,3-Diphenylguanidine]",Wnt reporter firefly/Renilla luciferase ratio,concentration: 0.1 uM,1.06
same,Wnt reporter firefly/Renilla luciferase ratio,concentration: 1 uM,1.28
same,Wnt reporter firefly/Renilla luciferase ratio,concentration: 10 uM,0.977
same,Wnt reporter firefly/Renilla luciferase ratio,concentration: 100 uM,1.02
"CC(C)(C)CC(C)(C)c1ccc(O)cc1 [4-(1,1,3,3-Tetramethylbutyl)phenol]",Wnt reporter firefly/Renilla luciferase ratio,concentration: 0.1 uM,1.03
same,Wnt reporter firefly/Renilla luciferase ratio,concentration: 1 uM,0.968
same,Wnt reporter firefly/Renilla luciferase ratio,concentration: 10 uM,1.15
same,Wnt reporter firefly/Renilla luciferase ratio,concentration: 100 uM,0.935
